Test results taken from ChEMBL document CHEMBL1157539, “Thousands of chemical starting points for antimalarial lead identification” (Nature, 2010).

Legend:
Format in all cases: functional
[1] = system: Plasmodium falciparum; assay: GSK_TCMDC: Inhibition of Plasmodium falciparum 3D7 in whole red blood cells, using parasite LDH activity as an index of growth. Test compounds present at 2uM
[2] = system: Plasmodium falciparum; assay: GSK_TCMDC: Inhibition of Plasmodium falciparum Dd2 in whole red blood cells, using parasite LDH activity as an index of growth. Test compounds present at 2uM
[3] = system: HepG2; assay: GSK_TCMDC: Percent inhibition of human HepG2 cell line. Test compounds present at 10uM.

Row | Structure (SMILES) | Inhibition [1] | Inhibition [2] | Inhibition [3]
1 | O=C(/C=C/c1ccc(Cl)cc1)NCCCCCN1CCCN(C(=O)Nc2ccc(F)c(Cl)c2)CC1 | 94% | 6% | 29%
2 | CS(=O)(=O)c1ccc(CCNCc2ccc(-c3ccc(CN(C(=O)c4cccc(C#N)c4)C4CCN(Cc5ccccc5)CC4)cc3)nc2)cc1.O=C(O)C(F)(F)F | 96% | 56% | 20%
3 | COc1ccc(CNCc2cccc(-c3cccc(-c4nc5cc(F)ccc5[nH]4)c3)c2)cc1.O=C(O)C(F)(F)F | 100% | 55% | 18%
4 | O=C(CCc1c[nH]cn1)Nc1cccc(-c2ccc(-c3nc4cc(F)ccc4[nH]3)s2)c1 | 100% | 69% | 17%
5 | Cc1cc(N)c2cc(NC(=O)c3cc4ccccc4s3)ccc2n1 | 100% | 99% | 100%
6 | COc1ccccc1CNc1nc(Nc2ccccc2C)nc2ccccc12 | 100% | 67% | 24%
7 | O=C(NCc1cccc2ccccc12)C1CCCN(C(=O)c2ccc(O)c(-c3ccc(Cl)c(Cl)c3)c2)C1 (stereo not drawn) | 92% | 23% | 1%
8 | Cc1[nH]c(C)c(-c2ccc(OCc3cc(F)cc(F)c3)nc2)c(=O)c1Cl | 97% | 97% | 20%
9 | COc1cc(-c2cnc(N)c(-c3nc4ccccc4[nH]3)c2)cc(OC)c1OC.Cl | 100% | 57% | 59%
10 | OC(CNc1ccnc(Nc2ccc(Cl)cc2)n1)c1cccc(C(F)(F)F)c1 (stereo not drawn) | 100% | 84% | 9%
11 | CCN(CC)CCCC(C)Nc1c(-c2ccc(Br)cc2)cnc2ccccc12 (stereo not drawn) | 100% | 95% | 7%
12 | O=C(/C=C/c1ccc(Cl)c(Cl)c1)NCCCCCN1CCN(C(=O)Nc2ccc(Cl)c(C(F)(F)F)c2)CC1 | 100% | 0% | 22%
13 | Br.C=CCc1cc(Br)ccc1OCCCON1C(N)=NC(N)=NC1(C)C | 95% | 97% | 61%
14 | NC(=O)c1ccc(-n2cnc3cc(F)ccc32)cc1OCc1ccccc1C(F)(F)F.NC(=O)c1ccc(-n2cnc3ccc(F)cc32)cc1OCc1ccccc1C(F)(F)F | 97% | 93% | 55%
15 | CN1CCC(C(=O)N(Cc2ccc(-c3ccc(CNCCc4ccccc4)cn3)cc2)Cc2cccc(F)c2)CC1.O=C(O)C(F)(F)F | 90% | 80% | 30%
16 | Br.CC1(C)NC(N)=NC(=N)N1OCCCc1cccc(C(F)(F)F)c1 | 95% | 95% | 62%
17 | Oc1cccc2ccc(Nc3ccccn3)nc12 | 99% | 93% | 72%
18 | COc1cc(F)c2nccc([C@@H](O)CN3CCC(NCc4ccc5c(n4)NC(=O)CS5)CC3)c2c1 | 100% | 25% | 23%
19 | CC(C)c1cccc(C(C)C)c1NC(=O)NNC(=O)c1ccc(CCN2CCC(c3nc(COCC(F)(F)F)c(-c4ccc(F)cc4)o3)CC2)cc1 | 88% | 34% | 61%
20 | COc1cc(CN2CCC(C(=O)Nc3ccc(-c4cccc(C)c4)cc3)CC2)ccc1O | 100% | 85% | 25%
21 | Cc1cc2c(cc1Cl)N(C(=O)Nc1cc(F)cc(-c3cncnc3)c1)CC2 | 96% | 59% | 0%

Row | Structure (SMILES) | Inhibition [1] | Inhibition [2] | Inhibition [3]
22 | O=C(O)C(F)(F)F.c1cc(CN2CCC(CCN3CCCCC3)CC2)cc(-c2cccc(-c3nc4ccccc4[nH]3)c2)c1 | 100% | 100% | 95%
23 | Cc1cc2nc(-c3ccc(/C=C/C(=O)NCCCc4ccccc4)cc3)[nH]c2cc1C | 96% | 13% | 15%
24 | CN1CCC(COc2ccc(CN3CCC(NC(=O)c4cccc(Cl)c4)CC3)cc2)CC1.O=C(O)C(F)(F)F | 94% | 13% | 16%
25 | Cc1ccc(C2=NNC3(S2)C(=O)Nc2ccc(C)cc23)cc1 (stereo not drawn) | 95% | 89% | 35%
26 | Cc1cc(NCCc2ccccc2)nc(NC(=N)Nc2cccc([N+](=O)[O-])c2)n1 | 100% | 100% | 21%
27 | Cc1cc(CNCCCCCCNCc2ccc(-c3ccccc3)cc2)ccc1O | 98% | 0% | 90%
28 | COc1ccc2ncc(C#N)c(CCN3CCC(NCc4ccc5c(c4)NC(=O)CO5)CC3)c2c1.Cl | 99% | 43% | 25%
29 | COc1ccc(NC(=O)Nc2cc(C)nc3cccnc23)cc1Cn1ccnc1 | 100% | 41% | 12%
30 | Cl.Cn1c2ccccc2c2c3ccccc3c(CNC(CO)(CO)CO)cc21 | 96% | 78% | 67%
31 | COc1ccc2nccc([C@@H](O)CN3CCC(NC(=O)C(c4ccsc4)N4CCN(c5ccccc5)CC4)CC3)c2c1 (stereo partly drawn) | 95% | 17% | 24%
32 | COc1ccc(C2CC(c3cccs3)=NN2C(=O)CNc2ccccc2F)cc1OC (stereo not drawn) | 87% | 45% | 11%
33 | O=C(N[C@H]1CCN(Cc2ccc(OCCN3CCNCC3)c3ccccc23)C1)c1ccc(Cl)c(Cl)c1.O=C(O)C(F)(F)F | 100% | 99% | 53%
34 | Cc1ccccc1Nc1nc(NCCc2ccccc2)nc2ccccc12 | 82% | 18% | 32%
35 | CCCN/C=N/c1cc(-c2csc(NC(=N)N)n2)cc([N+](=O)[O-])c1 | 91% | 1% | 12%
36 | COc1cc(NC(=O)c2sc(-c3ccc(Cl)cc3)cc2Cl)ccc1OCCN1CCCC1.O=C(O)/C=C\C(=O)O | 93% | 21% | 72%
37 | O=C(Nc1ccc(CCNCc2ccccc2)cc1)Nc1ccc(OC(F)(F)F)cc1.O=C(O)C(F)(F)F | 100% | 22% | 0%
38 | CC1(C)N=C(N)N=C(N)N1c1cccc(Cl)c1.Cl | 96% | 96% | 69%
39 | CC(C)(C)c1ccc(O)c(CNC2CCCCC2)c1.Cl | 100% | 98% | 5%
40 | CCc1cc2c(=O)c(-c3nc(C)cs3)c(N)oc2c(CN2CCCCC2)c1O | 99% | 97% | 0%
41 | COc1ccc(CNCC2CCC(CNCCc3ccccc3)CC2)cc1Cl (stereo not drawn) | 100% | 29% | 23%
42 | CN1CCN(c2ccc(Nc3ccnc4ccc(-c5ccccc5)cc34)cc2)CC1 | 100% | 100% | 20%

Row | Structure (SMILES) | Inhibition [1] | Inhibition [2] | Inhibition [3]
43 | CC(C)N1CCN(c2ccc(OCCCN3CCN(c4cccc(Cl)c4Cl)CC3)c(C(F)(F)F)c2)CC1 | 94% | 37% | 79%
44 | COc1cc(F)c2nccc([C@@H](O)CN3CCC(NC(=O)OCc4ccccc4)C(F)C3)c2c1 (stereo partly drawn) | 99% | 100% | 44%
45 | CN1CCN=C1c1ccc(NC(=O)Nc2ccc(C3=NCCN3C)cc2)cc1.Cl | 85% | 69% | 7%
46 | CC(=NNC(S)=NC(C)(C)C)c1ccccn1 | 99% | 100% | 63%
47 | Cc1cc(-c2cccc(CNCc3ccc(F)cc3)c2)ccc1S(=O)(=O)NCCN1CCCC1.O=C(O)C(F)(F)F | 100% | 64% | 49%
48 | C(=NN=c1cc[nH]c2ccccc12)c1ccncc1 | 95% | 27% | 7%
49 | COc1cccc(NC(=O)[C@H](C)n2c(=O)[nH]c3ccccc3c2=O)c1 | 100% | 92% | 8%
50 | O=C(c1cc(C(=O)Nc2ccccc2)c(=O)n(-c2ccccc2)c1)c1cc(Cl)ccc1O | 100% | 95% | 9%
51 | Cc1ccc(Nc2nc(N/N=C/c3cccc([N+](=O)[O-])c3)nc(Nc3ccccc3)n2)c(C)c1 | 91% | 97% | 9%
52 | CC(C)CN1CCN(CCNc2c3ccccc3nc3ccccc23)CC1 | 97% | 79% | 26%
53 | c1cn(CCCNc2ncc(-c3ccsc3)c(-c3nccs3)n2)cn1 | 94% | 51% | 0%
54 | NC(=O)COc1c(C2CCN(CCN3CCC(CNC(=O)c4ccc(-c5ccc(C(F)(F)F)cc5)cc4)CC3)CC2)ccc2c1CCCC2 | 87% | 68% | 32%
55 | COc1cc(Nc2ccnc3ccc(C(C)(C)C)cc23)cc(OC)c1OC | 100% | 80% | 12%
56 | COc1ccc(C2=[N+]([O-])c3ccccc3C2=O)cc1 | 93% | 61% | 2%
57 | CCOC(=O)c1c(C)n(-c2ccccc2)c2ccc(OC(=O)c3ccc(S(=O)(=O)N(CC)CC)cc3)cc12 | 94% | 63% | 0%
58 | C[C@H](Nc1nc(C(Oc2ccccc2)c2ccccc2)nc2[nH]ncc12)c1ccccc1 (stereo partly drawn) | 100% | 56% | 15%
59 | CC1CN(c2cc(=O)n(Cc3cccc(NC(=O)Nc4ccc(-c5ccccc5)cc4)c3)cn2)CC(C)N1.O=C(O)C(F)(F)F (stereo not drawn) | 100% | 63% | 2%
60 | COC(=O)COc1cc(C(=O)NCCCCN2CCC(c3ccc4c(c3OC)CCCC4)CC2)ccc1-c1ccc(Cl)cc1 | 97% | 21% | 32%
61 | CN(C)CCN(C)Cc1ccc(-c2cccc(-c3nc4ccccc4[nH]3)c2)cc1.O=C(O)C(F)(F)F | 100% | 78% | 46%
